The values that follow come from the OligoGym collection.
Further: reference of the scale not given here.

The first assay concerns the target UBA3. As to the kind of experiment: pooled miR-30 sensor sort-seq; sequence = guide strand. To be noted: shRNA.
In the case of TTACATACTCAATACAGTGTTC, the sensor-assay potency score (higher = more potent) is -0.397.
Sequence TTAAAATCTTGAATCTTGTTGA showed a sensor-assay potency score (higher = more potent) of 0.888.
For TTGCAGAGAAGCACTATTGGTT, the sensor-assay potency score (higher = more potent) is -0.184.
The same measure, in the same setting: next, TAGATAATCCAAAACCTCCTGT: 0.333.
The sequence TTCTTGTCCATCAACAAGCCCC registered a sensor-assay potency score (higher = more potent) of -0.667.
TTGGATCTAAGACACCATCTTC gave a sensor-assay potency score (higher = more potent) of 0.0215.
Same read-out and setting: as for TATATTGTGATGCTCTCTCTAG, the figure is -0.466.

The next assay addresses UBE2F. Described as above. The note with it: shRNA.
AACTGTAACACAGTCCATGGGC showed a sensor-assay potency score (higher = more potent) of -0.0499.
TTTATTCCGGAAGTCCTCCTTG came in with a sensor-assay potency score (higher = more potent) of -0.121.
The sequence ACAAACTGTAACACAGTCCATG showed a sensor-assay potency score (higher = more potent) of -1.41.
On the same count and under the same terms, as for TTTGAGACCATCGTCACGCTTC, the figure is 0.155; as for TTCTCCATCTACAATGAGCAGT, -0.914.
The same measure, in the same setting: as for TTTGTCTCTCACAGAAACCCTC, the figure is -0.658; as for TTCTGCAGCTTCAATATTCAGT, -0.23.
Same read-out and setting: next, TTCAAGTTCTGCAACCTCTTTA: 0.721; TTTAACAAGCAATTTGTCTCTC: 0.519.
On to TAGCTGAAAACAATGAAGCTTG, for which the sensor-assay potency score (higher = more potent) was -0.377.
For TTAACAAGCAATTTGTCTCTCA, the sensor-assay potency score (higher = more potent) is -0.236.
Regarding TAGTCATCCACTTTATTCCGGA, the sensor-assay potency score (higher = more potent) is -0.0909.

A further assay deals with UBTD2. Described as above. The note with it: shRNA.
AACCTGTACAACATAGTCCTTT returned a sensor-assay potency score (higher = more potent) of 0.105.
For TCTTGCTGCGTAGTTGTCCATC, the sensor-assay potency score (higher = more potent) is -1.04.
Regarding TGTGCTGCGAACCACAAGCTTG, the sensor-assay potency score (higher = more potent) was -1.41.
On the same count and under the same terms, as for TACACTGGAAGCTGATATCTGT, the figure is 0.00464.
Consider TAACCTGTACAACATAGTCCTT, for which the sensor-assay potency score (higher = more potent) was -0.877.
The same measure, in the same setting: as for TATGTCGCTCTTTTCCTCTATC, the figure is -0.749; as for TATGTTTGCACCATCAATGATT, -0.561; as for TACAACATAGTCCTTTGGGATC, -1.63.
In turn, AAAACCACCGCTGACTACCTGG returned a sensor-assay potency score (higher = more potent) of -0.559.
In the case of TTCATAGGGAATTTAGAGCAGT, the sensor-assay potency score (higher = more potent) is -0.206.
The sequence TGGAATACTGTGTCTGTGCTGC gave a sensor-assay potency score (higher = more potent) of -0.0459.
TCGAACTTCATTTTGTCAGTGA: the sensor-assay potency score (higher = more potent) worked out at 0.607.

The next assay deals with UBXN2A. Described as above. To be noted: shRNA.
TTGATTGTTGATTATTACCAAG displayed a sensor-assay potency score (higher = more potent) of -1.29.
TTTTATATTTACATCTACCTGT: the sensor-assay potency score (higher = more potent) was found to be 0.256.
Regarding TTCTTTATCAAAAATTCCCTGT, the sensor-assay potency score (higher = more potent) is -0.0297.
In turn, TTAAATTTCTGGACAATCCTTT returned a sensor-assay potency score (higher = more potent) of 0.433.
With TAACTTCTGAAATCGTCGTTGA, the sensor-assay potency score (higher = more potent) came out at 0.784.
With ATAACTTCTGAAATCGTCGTTG, the sensor-assay potency score (higher = more potent) was 0.446.
The sequence TATATTTACATCTACCTGTTTC returned a sensor-assay potency score (higher = more potent) of -0.892.
On the same count and under the same terms, as for TTAATATATCTTGATAACTGGT, the figure is -0.45.
On the same count and under the same terms, next, TACATCTACCTGTTTCTTCTGT: 0.409.
